# Experimental data: PubChem BioAssay (NCATS)
# Inconclusive results are not listed. Entries that show only a call come without a potency. Activity calls are given as the source filed them. The call rests on the fitted dose curve; in most records, active means well fitted curve in the direction sought with a large enough effect; inconclusive means small, poorly fitted or top-dose-only effect, or another doubt; inactive means no such curve, though single readings can be large; an effect the other way counts as inactive or inconclusive.
# How the values were obtained:
# [1] = qHTS of pediatric cancer cell lines to identify multiple opportunities for drug repurposing: Primary screen for SK-N-SH cells (AID 1347098); further: nearly all actives have a fitted effect of over 65% in size; further: potency means the concentration at half of the fitted maximal effect
# Procedure, shortened: (§1)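 Cells (500-1,000/well) rested 5 h, then received compounds for 48 h; metabolically active cells were measured by CellTiter-Glo luminescence. Final concentrations spanned up to 46 µM (MIPE, 11-point) or 0.59 nM-46 µM (NPC, 8-point) in primary screens, 11-point in follow-ups.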
# [2] = qHTS of pediatric cancer cell lines to identify multiple opportunities for drug repurposing: Primary screen for NB1643 cells (AID 1347099); further: nearly all actives have a fitted effect of over 50% in size; further: potency means the concentration at half of the fitted maximal effect
# Procedure, shortened: (§2)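 Readout: CellTiter-Glo luminescence, 48 h treatment. Controls DMSO (neutral) and bortezomib 2.3 µM final (positive). Potency and efficacy taken from primary-screen concentration-response curves.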
# [3] = qHTS of pediatric cancer cell lines to identify multiple opportunities for drug repurposing: Primary screen for BT-12 cells (AID 1347101); further: nearly all actives have a fitted effect of over 25% in size; further: potency means the concentration at half of the fitted maximal effect
# Procedure, shortened: as §1
# [4] = qHTS of pediatric cancer cell lines to identify multiple opportunities for drug repurposing: Primary screen for Rh18 cells (AID 1347102); further: nearly all actives have a fitted effect of over 65% in size; further: potency means the concentration at half of the fitted maximal effect
# Procedure, shortened: as §1
# [5] = qHTS of pediatric cancer cell lines to identify multiple opportunities for drug repurposing: Primary screen for OHS-50 cells (AID 1347103); further: nearly all actives have a fitted effect of over 40% in size; further: potency means the concentration at half of the fitted maximal effect
# Procedure, shortened: as §1
# [6] = qHTS of pediatric cancer cell lines to identify multiple opportunities for drug repurposing: Primary screen for RD cells (AID 1347104); further: nearly all actives have a fitted effect of over 55% in size; further: potency means the concentration at half of the fitted maximal effect
# Procedure, shortened: as §2
# [7] = qHTS of pediatric cancer cell lines to identify multiple opportunities for drug repurposing: Primary screen for MG 63 (6-TG R) cells (AID 1347105); further: nearly all actives have a fitted effect of over 50% in size; further: potency means the concentration at half of the fitted maximal effect
# Procedure, shortened: as §2
# [8] = qHTS of pediatric cancer cell lines to identify multiple opportunities for drug repurposing: Primary screen for control Hh wild type fibroblast cells (AID 1347106); further: nearly all actives have a fitted effect of over 55% in size; further: potency means the concentration at half of the fitted maximal effect
# Procedure, shortened: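 Viability after 48 h compound treatment at 37C, 500-1,000 cells/well, read as ATP luminescence with CellTiter-Glo. Primary screens used 11-point (MIPE, 0.78 nM-46 µM) or 8-point (NPC, 0.59 nM-46 µM) final concentrations; follow-up screens used 11-point dilutions.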
# [9] = qHTS of pediatric cancer cell lines to identify multiple opportunities for drug repurposing: Primary screen for Rh30 cells (AID 1347107); further: series mostly up to about 46 µM; nearly all actives have a fitted effect of over 75% in size
# Procedure, shortened: as §1
# [10] = qHTS of pediatric cancer cell lines to identify multiple opportunities for drug repurposing: Primary screen for LAN-5 cells (AID 1347100)
# Procedure, shortened: as §1
# [11] = qHTS of pediatric cancer cell lines to identify multiple opportunities for drug repurposing: Primary screen for Rh41 cells (AID 1347108);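 further: series mostly up to about 46 µM; luminescence drop marks cytotoxic hits; nearly all actives have a fitted effect of over 70% in size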
# Procedure, shortened: as §2
# [12] = qHTS of pediatric cancer cell lines to identify multiple opportunities for drug repurposing: Confirmatory screen for NB1643 cells (AID 1347109); further: potency means the concentration at half of the fitted maximal effect; nearly all actives have a fitted effect of over 45% in size
# Procedure, shortened: as §1
# [13] = qHTS of pediatric cancer cell lines to identify multiple opportunities for drug repurposing: Confirmatory screen for SK-N-MC cells (AID 1347111);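 further: potency means the concentration at half of the fitted maximal effect; cells exposed to compound for 48 h before the readout; nearly all actives have a fitted effect of over 70% in size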
# Procedure, shortened: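 Seed 500-1,000 cells/well; rest 5 h at 37 degrees C. Pin-transfer compounds, 11-point titration. Incubate 48 h. Add CellTiter-Glo, 15 min RT, read luminescence.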
Structure (SMILES),Potency [1],Potency [2],Potency [3],Potency [4],Potency [5],Potency [6],Potency [7],Potency [8],Potency [9],Potency [10],Potency [11],Potency [12],Potency [13]
CCC1(CC)C(=O)NC(=O)NC1=O,inactive,inactive,inactive,inactive,inactive,inactive,inactive,inactive,inactive,–,–,–,–
Cc1ccc(N=CN(C)C=Nc2ccc(C)cc2C)c(C)c1,inactive,inactive,inactive,inactive,inactive,inactive,inactive,inactive,inactive,–,–,–,–
c1cc2c(c(N3CCNCC3)c1)OCCO2,inactive,inactive,inactive,inactive,inactive,inactive,inactive,inactive,inactive,inactive,inactive,–,–
O=c1[nH]c2cc(Cl)ccc2n1C1CCNCC1,inactive,inactive,inactive,inactive,inactive,inactive,inactive,inactive,inactive,–,–,–,–
CCOC(=O)c1cncn1C(C)c1ccccc1 (stereo unspecified),inactive,inactive,inactive,inactive,inactive,inactive,inactive,inactive,inactive,inactive,–,–,–
CCOC(=O)NC(C)(C)Cc1ccc(Cl)cc1,inactive,inactive,inactive,inactive,inactive,inactive,inactive,inactive,inactive,–,inactive,–,–
O=c1n(Cl)c(=O)n(Cl)c(=O)n1Cl,inactive,inactive,inactive,inactive,inactive,inactive,inactive,inactive,inactive,inactive,–,–,–
CCNc1nc(Cl)nc(NCC)n1,inactive,inactive,inactive,inactive,inactive,inactive,inactive,inactive,inactive,–,inactive,–,–
COP(=O)(OC)OC=C(Cl)Cl,inactive,inactive,inactive,inactive,inactive,inactive,inactive,inactive,inactive,–,inactive,–,–
c1ccc2c(c1)Sc1ccccc1N2CC1CN2CCC1CC2 (stereo unspecified),27.3 µM (active),23.7 µM (active),15.5 µM (active),23.7 µM (active),19.5 µM (active),15 µM (active),21.1 µM (active),23.7 µM (active),–,–,–,–,–
C[N+](C)(C)CCOC(=O)C(O)(c1ccccc1)c1ccccc1,inactive,inactive,inactive,inactive,inactive,inactive,inactive,inactive,inactive,–,inactive,–,–
O=C(N[C@H]1N=C(c2ccccc2F)c2cccc3c2N(CC3)C1=O)c1cc2ccccc2[nH]1,inactive,inactive,inactive,inactive,inactive,inactive,inactive,inactive,inactive,inactive,inactive,–,–
OC(O)C(Cl)(Cl)Cl,inactive,inactive,inactive,inactive,inactive,inactive,inactive,inactive,inactive,–,inactive,–,–
COCC(=O)N(c1c(C)cccc1C)C(C)C(=O)OC (stereo unspecified),inactive,inactive,inactive,inactive,inactive,inactive,inactive,inactive,inactive,inactive,inactive,–,–
CNC(=O)Oc1cccc2ccccc12,inactive,inactive,inactive,inactive,inactive,inactive,inactive,inactive,inactive,inactive,inactive,–,–
O=C1CN2CCOC2(c2ccccc2Cl)c2cc(Cl)ccc2N1 (stereo unspecified),inactive,inactive,inactive,inactive,–,inactive,inactive,inactive,inactive,inactive,inactive,–,–
CN(C)C(=S)SSC(=S)N(C)C,–,–,–,–,–,–,–,–,–,–,–,1.31 µM (active),0.928 µM (active)
